Experiment [1] in a line: NCI Yeast Anticancer Drug Screen. Data for the rad50 strain (AID 155).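 Note: 0% = growth of vehicle-only cultures of the same strain.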 The following applies: S. cerevisiae rad50 strain growth inhibition; at 50.0 µM; active compounds read high. A digest of the protocol:
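DNA repair mutant yeast, compound exposure, growth read-out; inhibition is taken relative to vehicle.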

The nature of experiment [2]: NCI Yeast Anticancer Drug Screen. Data for the mec2-1 strain (AID 157). The following applies: S. cerevisiae mec2-1 strain, at 50.0 µM, active compounds read high. An outline of the steps: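 Yeast mec2-1 mutant treated with compound. Readout: growth inhibition vs vehicle controls.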
A short description of experiment [3]: NCI Yeast Anticancer Drug Screen. Data for the sgs1 mgt1 strain (AID 161).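 Note: 0% = growth of cultures given vehicle only.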 The following applies: S. cerevisiae sgs1 mgt1 strain, at 50.0 µM, active compounds read high. A digest of the protocol:
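Test agents were incubated with a DNA-repair-mutant yeast strain. Growth was then read and compared against vehicle-treated controls.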

Experiment [4] in a line: NCI Yeast Anticancer Drug Screen. Data for the cln2 rad14 strain (AID 165).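 Note: 0% = growth equal to vehicle treated cultures.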 As to conditions: S. cerevisiae cln2 rad14 strain, at 50.0 µM, active compounds read high. A digest of the protocol:
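cln2 rad14 yeast strain; compound exposure; growth inhibition read vs vehicle controls.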

Experiment [5] can be described thus: NCI Yeast Anticancer Drug Screen. Data for the bub3 strain (AID 167). As to conditions: S. cerevisiae bub3 mutant strain, at 50.0 µM, active compounds read high. A digest of the protocol:
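In this screen, a yeast mutant lacking normal mitotic checkpoint function is challenged with compound. Relative growth versus vehicle gives the inhibition value.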

Experiment [6] is described as follows: NCI Yeast Anticancer Drug Screen. Data for the mlh1 rad18 strain (AID 175). As to conditions: S. cerevisiae mlh1 rad18 strain growth inhibition; at 50.0 µM; active compounds read high. A digest of the protocol: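 Yeast w/ defined DNA-repair lesions; compound exposure; growth vs vehicle controls → % inhibition.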

SMILES strings stand for the structures. This is part of a sample that, as a whole, favours compounds with a hit. Of some 79,000 tested, about 15% had one in any assay. A number with no mark means an inactive call. Active and inactive are the calls of the source. Cut-off read from the data, not from the text of the source: active = growth inhibition above about 70%; inactive = the rest.

Growth inhibition data for 37 molecules are collected here from PubChem BioAssay (NCI).

In the case of `NC(CCNCCc1ccccc1)CNCCc1ccccc1` (configuration not stated), the growth inhibition in experiment [1] is 29.7%; in experiment [2], -11.6%; in experiment [3], 10.9%; in experiment [4] it was -2.85%; in experiment [5], -6.5%; in experiment [6] it was -7.15%.

Take `CC1CC(C[N+](=O)[O-])CC2(C1)OCCO2` (configuration not stated): the growth inhibition in experiment [1] was -1.5%; in experiment [2], -25.3%; in experiment [3] it was -28.6%; in experiment [4], 5.1%; in experiment [5] it was -28.8%; in experiment [6], -5.15%.

On to `Oc1cccc(O)c1`, for which the growth inhibition was 0.8% in experiment [1]; -1% in experiment [2]; -1.1% in experiment [3]; -12.2% in experiment [4]; 1.75% in experiment [5]; 33.1% in experiment [6].

For the molecule `O=C(O)c1ccccc1/C=N/NC1=NCCCCN1`, the growth inhibition in experiment [1] was -46.8%; in experiment [2] it was -23.4%; in experiment [3] it was -29.4%; in experiment [4] it was -9.65%; in experiment [5], -7.55%; in experiment [6] it was -33.1%.

Turning to `Clc1ccc(-c2onc3ccc(Br)cc23)cc1`, the growth inhibition in experiment [1] is -6.65%; in experiment [2], -12.3%; in experiment [3], -1.15%; in experiment [4], -17.9%; in experiment [5], -0.75%; in experiment [6], 8.5%.

For `CC(/C=C/c1ccccc1)=N\NC(=O)c1ccccc1`, the growth inhibition is 44.8% in experiment [1]; 5.3% in experiment [2]; -5.4% in experiment [3]; 4.3% in experiment [4]; -15.1% in experiment [5]; -47.1% in experiment [6].

Regarding `CCNC1CC(C(C)(C)NCC)CC=C1C` (configuration not stated), the growth inhibition was -31.4% in experiment [1]; -25.2% in experiment [2]; -38.7% in experiment [3]; -15.4% in experiment [4]; -46.9% in experiment [5]; -55.2% in experiment [6].

For `Nc1c(Cl)cc(Cl)cc1C(=O)O`, the growth inhibition in experiment [1] was -5.05%; in experiment [2] it was -10.5%; in experiment [3], 0.35%; in experiment [4] it was -28.7%; in experiment [5], -11.2%; in experiment [6], -16.1%.

`Nc1ccc(N=Nc2ccc(C(=O)O)cc2)cc1`: the growth inhibition in experiment [1] was -32.9%; in experiment [2], -48%; in experiment [3], 18.1%; in experiment [4] it was 3%; in experiment [5], -26.4%; in experiment [6] it was -7.6%.

Turning to `COc1cc2c(cc1OCc1ccccc1)NC(=O)C2`, the growth inhibition in experiment [1] is 0.5%; in experiment [2], 20.2%; in experiment [3], 12.8%; in experiment [4], -7.85%; in experiment [5], -18.9%; in experiment [6] it was -7%.

Take `NC(=O)CNCC1Cc2ccccc21` (configuration not stated): the growth inhibition in experiment [1] was 21.8%; in experiment [2] it was 6.85%; in experiment [3], 0.1%; in experiment [4] it was -16.4%; in experiment [5], 4.6%; in experiment [6], 7.45%.

In the case of `COc1ccc(/C=C/C(=O)c2ccccc2)cc1`, the growth inhibition in experiment [1] was 25.7%; in experiment [2], -18.1%; in experiment [3] it was -12.6%; in experiment [4], 2.25%; in experiment [5], -28.9%; in experiment [6], 4.9%.

For `O=COCc1ccc2c(c1)OCO2`, the growth inhibition is 35.3% in experiment [1]; 36.9% in experiment [2]; 22.9% in experiment [3]; 15.2% in experiment [4]; 10.1% in experiment [5]; 27.8% in experiment [6].

As to `N#CC(NNC(=O)Cc1ccccc1)c1c(O)ccc2ccccc12` (configuration not stated), the growth inhibition in experiment [1] was 7.45%; in experiment [2] it was -4.9%; in experiment [3] it was 4.5%; in experiment [4], -18.2%; in experiment [5] it was -3.15%; in experiment [6] it was -7.25%.

Regarding `CCC(C)C(C)(CO)CO` (configuration not stated), the growth inhibition in experiment [1] was 1.5%; in experiment [2], -20.9%; in experiment [3], -3.7%; in experiment [4] it was 20.4%; in experiment [5], -14.3%; in experiment [6], 25.6%.

With `CCCN=C(NC(=O)c1ccc(Cl)cc1)SC`, the growth inhibition in experiment [1] is -16.3%; in experiment [2], -41.5%; in experiment [3], -6.05%; in experiment [4] it was -6.7%; in experiment [5] it was 8.05%; in experiment [6], -46.4%.

Turning to `CC(C)C(=O)Nc1ccc(Cl)c(Cl)c1`, the growth inhibition in experiment [1] is 33.9%; in experiment [2], 6.35%; in experiment [3] it was 44.3%; in experiment [4], 41.2%; in experiment [5] it was -4.05%; in experiment [6] it was 58.1%.

Take `O=C(O)Cc1ccc(I)cc1`: the growth inhibition in experiment [1] is 58%; in experiment [2], -1.2%; in experiment [3], 26.9%; in experiment [4] it was -54%; in experiment [5] it was 34.2%; in experiment [6] it was 25.3%.

As for `COC1C2C[C@@H](O)CCC2C(C(=O)OCCl)C[C@H]1O` (some centres not stated), the growth inhibition was -12.4% in experiment [1]; -6.9% in experiment [2]; -11% in experiment [3]; -27.2% in experiment [4]; -10.6% in experiment [5]; -30.2% in experiment [6].

`O=C1C(=Cc2cccc(O)c2)N=C(c2ccccc2)N1n1c(-c2ccccc2)nc2ccccc2c1=O`: the growth inhibition in experiment [1] is -14.3%; in experiment [2] it was 5.15%; in experiment [3] it was 25.8%; in experiment [4] it was 14.7%; in experiment [5], -1.75%; in experiment [6], 11.9%.

For the molecule `Cn1c(=O)c2[nH]c([N+](=O)[O-])nc2n(C)c1=O`, the growth inhibition is 23.4% in experiment [1]; -10% in experiment [2]; -0.3% in experiment [3]; 13.6% in experiment [4]; -20.1% in experiment [5]; 25.8% in experiment [6].

With `Cn1c(Cl)cn2c3nc4ccccc4nc3c(=O)c(C#N)c12`, the growth inhibition in experiment [1] is 6.1%; in experiment [2], -29.2%; in experiment [3], -52.1%; in experiment [4] it was 1.3%; in experiment [5] it was -18.1%; in experiment [6], -4%.

Regarding `COC(=O)C(=O)[C@@H](O)[C@H](O)[C@@H](O)CO`, the growth inhibition is 29.8% in experiment [1]; 23.7% in experiment [2]; 25% in experiment [3]; 13.1% in experiment [4]; 25.7% in experiment [5]; 23.6% in experiment [6].

As for `CCCCCCCCC1CC(=O)OC1=O` (configuration not stated), the growth inhibition in experiment [1] was 0.05%; in experiment [2], 0.55%; in experiment [3], -0.65%; in experiment [4], 7.05%; in experiment [5], -1.55%; in experiment [6], -2.35%.

Consider `C=CCN(CC=C)CCNc1cc(C)nc(Nc2nc3ccc(Cl)cc3[nH]2)n1`, for which the growth inhibition in experiment [1] was 90.6% (active); in experiment [2], 50.4%; in experiment [3] it was 93.2% (active); in experiment [4], 82% (active); in experiment [5], 24.9%; in experiment [6], 91.5% (active).

For `CCCCCCCC1CC(OCC)OC(CCCCCCC)O1` (configuration not stated), the growth inhibition in experiment [1] is -1.8%; in experiment [2] it was -15.1%; in experiment [3] it was -6.95%; in experiment [4], -8.2%; in experiment [5], -2.25%; in experiment [6], -18.4%.

For `COc1cccc(C2=CCCCCC2)c1OC`, the growth inhibition was 1.15% in experiment [1]; -12.8% in experiment [2]; -9.45% in experiment [3]; -23% in experiment [4]; -15.9% in experiment [5]; 4.3% in experiment [6].

With `O=[N+]([O-])c1ccc2c(N3CCC(CCCC4CCN(c5ncnc6cc([N+](=O)[O-])ccc56)CC4)CC3)ncnc2c1`, the growth inhibition in experiment [1] is 2.55%; in experiment [2], -16.7%; in experiment [3], 39%; in experiment [4], 19.2%; in experiment [5], -10.8%; in experiment [6], -2.9%.

With `CCCCCC#CC1OC1(C)C` (configuration not stated), the growth inhibition in experiment [1] was -2.1%; in experiment [2], -8.05%; in experiment [3] it was -2.8%; in experiment [4] it was -27%; in experiment [5], 5.95%; in experiment [6], -12.2%.

`CCc1n[nH]c(=O)n1N1C(=O)C2CCCCC2C1=O` (configuration not stated): the growth inhibition was 16.1% in experiment [1]; -20.5% in experiment [2]; 35.1% in experiment [3]; 6.5% in experiment [4]; 3.2% in experiment [5]; -25.9% in experiment [6].

As to `CC12CC3CC(C)(C1)CC(SCCN=C(N)CCl)(C3)C2`, the growth inhibition in experiment [1] was 98.5% (active); in experiment [2] it was 99% (active); in experiment [3] it was 99.3% (active); in experiment [4], 96.3% (active); in experiment [5] it was 99% (active); in experiment [6] it was 99.2% (active).

Turning to `CCOCCOC(=O)CCC1CCCCC1`, the growth inhibition in experiment [1] is 29.8%; in experiment [2], 16.5%; in experiment [3], 9.1%; in experiment [4] it was 11.2%; in experiment [5], 19%; in experiment [6], 29.6%.

With `Cc1ccc(C(=O)/C=C\C=C\c2ccccc2)cc1`, the growth inhibition was 16.6% in experiment [1]; 27.7% in experiment [2]; 41.6% in experiment [3]; -3.7% in experiment [4]; 50.6% in experiment [5]; 19.8% in experiment [6].

For `O=C1OC(Cc2ccccc2)=N/C1=C/c1ccccc1`, the growth inhibition is 9.05% in experiment [1]; 0.8% in experiment [2]; 1.15% in experiment [3]; -9% in experiment [4]; 2.7% in experiment [5]; 4.55% in experiment [6].

Regarding `Cc1ccc(SCCSc2ccc(C)cc2)cc1`, the growth inhibition is 17.7% in experiment [1]; 5.8% in experiment [2]; 3% in experiment [3]; -5.7% in experiment [4]; 29.5% in experiment [5]; 39.5% in experiment [6].

With `CNC1(C(=O)O)CCCCC1`, the growth inhibition in experiment [1] is -0.35%; in experiment [2] it was -4.65%; in experiment [3] it was -2%; in experiment [4], 4.6%; in experiment [5], 4.85%; in experiment [6], -2.2%.

Regarding `CSc1ncc2c(C#N)c3ccccn3c(=O)c2n1`, the growth inhibition was 6.65% in experiment [1]; -7% in experiment [2]; 11.2% in experiment [3]; -1.5% in experiment [4]; 14.4% in experiment [5]; -17.5% in experiment [6].
